The list is not random: actives were taken first. Their share in the collection is about 1.3%.
NCOA2 inhibitor – inhibits human steroid receptor coactivator 2; HEK293 GAL4-SRC2 luciferase reporter, luminescence; inhibition, % at 9 µM; 370,000 tested, 0.17% active; AID 651957;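 active = inhibition above the mean inhibition of all tested compounds plus 3 SD, set per campaign, cut at about 52% in these data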;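 note: 0% = DMSO treated cells and 100% = cells given Gossypol at 36 µM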
SRC1 inh – inhibits human SRC1 coactivator; inhibition, % at 3.6 µM; Q15788; 360,000 tested, 0.12% active; HEK293 GAL4-SRC1 luciferase reporter, luminescence;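 active = inhibition above the campaign mean plus 3 SD, with each screening campaign given its own cutoff, cut at about 60% in these data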;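 note: 0% = DMSO treated cells and 100% = gossypol at 36 µM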
SRC3 inh – inhibits human SRC3 coactivator | Q9Y6Q9 | HEK293 GAL4-SRC3 luciferase reporter, luminescence | inhibition, % at 3.6 µM | 360,000 tested, 0.17% active;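 active = inhibition above a per-campaign cutoff, the mean of all compounds plus 3 SD, cut at about 60% in these data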;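 note: 0% = DMSO-treated cells and 100% = gossypol-treated cells at 36 µM; higher means less SRC3-driven luciferase light from the GAL4 reporter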
Target sequence (Q9Y6Q9 whole entry, looked up, the tested form may be a part): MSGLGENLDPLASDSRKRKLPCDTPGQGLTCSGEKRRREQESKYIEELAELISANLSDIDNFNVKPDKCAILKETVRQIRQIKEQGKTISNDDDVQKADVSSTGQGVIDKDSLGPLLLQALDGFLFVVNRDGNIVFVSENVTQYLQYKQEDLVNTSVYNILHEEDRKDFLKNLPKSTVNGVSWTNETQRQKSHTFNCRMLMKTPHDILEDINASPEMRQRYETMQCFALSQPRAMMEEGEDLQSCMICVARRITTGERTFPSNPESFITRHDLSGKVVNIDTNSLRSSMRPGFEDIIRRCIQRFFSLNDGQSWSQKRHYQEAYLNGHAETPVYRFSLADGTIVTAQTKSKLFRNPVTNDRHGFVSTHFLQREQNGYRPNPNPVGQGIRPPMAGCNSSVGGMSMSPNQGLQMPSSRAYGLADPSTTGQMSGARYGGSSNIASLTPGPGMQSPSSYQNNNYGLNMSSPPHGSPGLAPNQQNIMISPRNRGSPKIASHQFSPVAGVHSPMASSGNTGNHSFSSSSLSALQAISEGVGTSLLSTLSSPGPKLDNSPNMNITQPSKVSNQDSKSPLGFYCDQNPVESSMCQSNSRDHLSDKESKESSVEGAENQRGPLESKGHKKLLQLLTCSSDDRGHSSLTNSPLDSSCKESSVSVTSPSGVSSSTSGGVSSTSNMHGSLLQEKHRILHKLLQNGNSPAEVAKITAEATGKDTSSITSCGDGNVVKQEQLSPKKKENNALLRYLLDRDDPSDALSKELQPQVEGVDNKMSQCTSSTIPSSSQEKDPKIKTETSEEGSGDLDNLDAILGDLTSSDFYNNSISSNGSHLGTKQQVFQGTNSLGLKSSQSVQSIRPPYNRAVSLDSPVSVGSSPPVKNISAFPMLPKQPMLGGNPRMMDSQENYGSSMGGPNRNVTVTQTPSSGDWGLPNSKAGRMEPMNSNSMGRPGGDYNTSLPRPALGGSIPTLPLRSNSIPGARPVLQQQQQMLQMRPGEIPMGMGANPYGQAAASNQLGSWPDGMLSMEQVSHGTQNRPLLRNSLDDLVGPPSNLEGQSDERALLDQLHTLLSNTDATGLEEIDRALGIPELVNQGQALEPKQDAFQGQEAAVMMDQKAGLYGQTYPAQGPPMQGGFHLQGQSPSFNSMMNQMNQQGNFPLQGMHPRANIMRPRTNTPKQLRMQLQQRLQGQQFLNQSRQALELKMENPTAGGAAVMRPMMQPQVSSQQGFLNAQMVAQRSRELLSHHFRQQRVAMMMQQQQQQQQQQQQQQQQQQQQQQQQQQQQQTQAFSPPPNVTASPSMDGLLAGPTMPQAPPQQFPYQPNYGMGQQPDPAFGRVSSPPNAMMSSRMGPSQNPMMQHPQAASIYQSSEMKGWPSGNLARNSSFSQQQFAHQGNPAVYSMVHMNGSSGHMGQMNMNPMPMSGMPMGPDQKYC
Gli-Sufu antag – Gli-Sufu pathway antagonism; Sufu-KO-LIGHT fibroblasts, Gli luciferase reporter luminescence; inhibition, % at 5 µM; 340,000 tested, 0.74% active; AID 588413;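 active = inhibition above about 55%, limit read from the data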;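 note: 0% = DMSO-treated cells and 100% = wells with medium but no cells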
LRH-1 inv ag – NR5A2 inverse agonism in reporter assay. inhibition, % at 3.6 µM. O00482. HEK293T StAR-luciferase reporter, LRH-1 transfected, 24 h. 360,000 tested, 0.13% active;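 active = inhibition above the mean inhibition of all tested compounds plus 3 SD, cut at about 73% in these data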;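 note: 0% = DMSO wells and 100% = reporter-only cells lacking LRH-1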
NR2F2 inh – inhibitors of human COUP-TFII (NR2F2); AID 686940; P24468; inhibition, % at 8.6 µM; 370,000 tested, 0.7% active; HEK293T NGFI-A luciferase reporter, luminescence;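 active = inhibition above a per-plate cutoff, mean inhibition of test wells between control levels plus 3 SD, cut at about 38% in these data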;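 note: cells cotransfected with COUP-TFII expression vector driving the NGFI-A reporter; 0% = median of COUP-TF2 test wells and 100% = reporter-only cells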
Gli antag conf – Gli-SUFU antagonism confirmation, single concentration. shares compounds with Gli-Sufu antag. Sufu-KO-LIGHT cells, Gli luciferase reporter, luminescence. inhibition, % at 5 µM. 2,500 tested, 40% active;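 active = mean inhibition at 5 µM reaching about 45%, limit read from the data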;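 note: plate controls were DMSO-treated cells for no effect and wells lacking cells for full effect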
Gli cytotox – counter-screen for Gli-SUFU antagonists: cytotoxicity; shares compounds with Gli-Sufu antag; Sufu-KO-LIGHT cells cytotoxicity, ATP luminescence; cytotoxicity, % at 5 µM; 2,500 tested, 32% active; AID 651994;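 active = mean cytotoxicity at 5 µM above about 25%, limit read from the data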;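 note: cells exposed to compound overnight for roughly 16 to 18 hours; plate controls were DMSO wells with cells for no effect and medium without cells for full effect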
Wnt3a cs – counter-screen for Gli-SUFU antagonists: Wnt3a reporter inhibition | shares compounds with Gli-Sufu antag | Wnt-LIGHT cells, Wnt3a-driven luciferase reporter, luminescence | inhibition, % at 6.25 µM | 2,500 tested, 20% active | AID 651995;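 active = mean inhibition above about 25%, limit read from the data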
Gal4-VP16 ctr – inhibits VP16 reporter, flagging COUP-TFII antagonist hits; shares compounds with NR2F2 inh; HEK293 Gal4-VP16 luciferase reporter, luminescence; inhibition, % at 8.5 µM; 2,500 tested, 25% active; AID 687007; in the data active = inhibition above about 13%
NR2F2 inh conf – COUP-TFII (NR2F2) inhibition, confirmation assay; 2,500 tested, 45% active; AID 687008; inhibition, % at 8.5 µM; HEK293 NGFI-A luciferase reporter, luminescence; shares compounds with NR2F2 inh;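 active = mean inhibition over three repeats above a set limit taken from the earlier primary screen, cut at about 38% in these data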;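 note: 100% = cells given the luciferase reporter alone without the COUP-TF2 vector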
* hit, by the source's call; . = no result given; ! = not active in a repeat.

SMILES | NCOA2 inhibitor | SRC1 inh | SRC3 inh | Gli-Sufu antag | LRH-1 inv ag | NR2F2 inh | Gli antag conf | Gli cytotox | Wnt3a cs | Gal4-VP16 ctr | NR2F2 inh conf
CCN(CC(=O)Nc1c(F)cccc1F)C(=O)c1cc(S(=O)(=O)N(CC)CC)ccc1N1CCCCC1 | -10 | 10 | 2 | 52 | 10 | 19 | 42 | 6 | 19 | . | .
Nc1nonc1C(=O)NCCNCc1cc(Br)ccc1OCc1ccccc1F | 17 | 3 | 15 | 51 | 12 | 66* | 44 | 34* | 2 | 19* | 26
Cc1ccc(C(=O)N2CCN(c3ccccc3)CC2)cc1S(=O)(=O)N1CCCC1 | 13 | -3 | -1 | -4 | 10 | 18 | . | . | . | . | .
CC(=O)c1ccc(NC(=O)NC2CCCCN(Cc3cccc(Cl)c3)C2=O)cc1 (stereo unspecified) | 10 | . | . | . | . | 25 | . | . | . | . | .
O=C(NC1CCCCN(Cc2ccc(Cl)cc2)C1=O)C(c1ccccc1)c1ccccc1 (stereo unspecified) | 5 | . | . | . | . | 15 | . | . | . | . | .
O=C(CCc1ccccc1)N[C@H]1[C@H](OC(=O)c2ccco2)CCC[C@]12C(=O)N(Cc1ccccc1)c1ccccc12 | -5 | . | . | . | . | 9 | . | . | . | . | .
O=C(Cn1cnc2ccccc21)Nc1ccc(SC(F)F)cc1 | 23 | -6 | 20 | 65* | 34 | 70* | 57* | 37* | -7 | -4 | 46*
COC(=O)[C@]12C[C@H](CC(=O)N3CCSCC3)C(=O)N(Cc3ccc(Cl)cc3Cl)C1=C[C@H](C(C)(C)C)O[C@@H]2C | 32 | . | . | . | . | 4 | . | . | . | . | .
Cn1c(NC(=O)c2ccccc2)nc(Cc2ccccc2)c1-c1ccccc1 | -1 | . | . | . | . | 5 | . | . | . | . | .
Cc1cc(C(=O)CN2C(=O)c3ccccc3S2(=O)=O)c(C)n1CC1CCCO1 (stereo unspecified) | 88* | 80* | 88* | 83* | 89* | 93* | 82* | 54* | 99* | 86* | 96*
Cc1nc2c(-c3ccc(Cl)cc3)cnn2c(N)c1-c1ccc(F)cc1 | 42 | 49 | 50 | 63* | 29 | 52* | 81* | 18 | 84* | 1 | 68*
COc1ccc(C(=O)CN2C(=O)c3ccccc3S2(=O)=O)cc1 | 81* | 58 | 61 | 88* | 35 | 91* | 93* | 38* | 102* | 52* | 77*
CC(=O)c1ccc(NCCCN2CCC(C(O)(c3ccccc3)c3ccccc3)CC2)cc1 | -2 | . | . | . | . | -15 | . | . | . | . | .
COc1cccc(Cn2c(NCc3ccco3)nc3c2c(=O)n(C)c(=O)n3C)c1 | 22 | . | . | 81* | . | 49* | 80* | 41* | 39* | 1 | 24
O=[N+]([O-])c1ccc(Oc2ccc(C(F)(F)F)cn2)cc1 | 2 | 4 | -2 | -5 | 6 | -19 | . | . | . | . | .
CCC(C)NC(=O)CN(c1cc(Cl)ccc1OC)S(C)(=O)=O (stereo unspecified) | 0 | -2 | 10 | -6 | -9 | 14 | . | . | . | . | .
COc1cccc(COc2cc3ccccc3nc2C)c1 | -8 | 3 | -3 | 53 | 28 | 59* | 58* | 30* | 15 | -63 | 41*
Cc1nc2ccc(NC(=O)c3cc(S(=O)(=O)N(C)c4ccccc4)ccc3Cl)cc2s1 | 24 | 28 | 15 | 75* | 43 | 78* | 73* | 26* | 53* | 6 | 69*
O=C(Nc1ccccc1)C1=C[C@@H](C2CCCCC2)C[C@@H](OCCCCO)O1 | 30 | 9 | 11 | 68* | 15 | 40* | 80* | 3 | 3 | -33 | 13
C[n+]1c2n(c3ccccc31)N=C(c1ccccc1)CS2 | 14 | 1 | 18 | 60* | 29 | 40* | 72* | 28* | -13 | -1 | 47*!
Cc1nn(C)c(C)c1CN(C)S(=O)(=O)c1ccc2ccccc2c1 | 25 | 14 | 17 | 75* | 39 | 61* | 78* | 28* | 37* | 2 | 66*
O=C(O)CCCNC(=O)CCCNC(=O)C(c1ccccc1)c1ccccc1 | -16 | 5 | -6 | 51 | -25 | 13 | 25 | 8 | -9 | . | .
COC(=O)c1ccc(C(=O)N2CCCC(Nc3ccc(C(C)C)cc3)C2)cc1 (stereo unspecified) | 2 | -2 | -18 | -4 | -24 | 0 | . | . | . | . | .
COc1ccc(-n2ncc3c(N(C)C4CCCCC4)ncnc32)cc1 | 63* | 79* | 79* | 60* | 79* | 89* | 80* | 77* | 99* | 74* | 94*
N=c1c2c(n(Cc3ccc(Br)cc3)c3c1CCC3)CCCC2 | -19 | 42 | 75* | 88* | 93* | 68* | 89* | 38* | 54* | 24* | 61*
SMILES | NCOA2 inhibitor | SRC1 inh | SRC3 inh | Gli-Sufu antag | LRH-1 inv ag | NR2F2 inh | Gli antag conf | Gli cytotox | Wnt3a cs | Gal4-VP16 ctr | NR2F2 inh conf
O=C(OCc1cn(Cc2ccc(Cl)cc2)nn1)N1CCOCC1 | -16 | . | . | . | . | 3 | . | . | . | . | .
O=S(=O)(c1cccc(Br)c1)N1CCN(c2ncnc3scc(-c4ccccc4)c23)CC1 | 20 | -6 | -38 | 2 | 13 | 7 | . | . | . | . | .
CCOC(=O)N1CCN(C(=O)c2cc(COc3ccc4ncccc4c3)on2)CC1 | 30 | 3 | 12 | 67* | 27 | 58* | 51* | 23 | 23 | -1 | 46*
CCn1cc(CN2CCC(n3nccc3NC(=O)CCOc3ccccc3)CC2)cn1 | 6 | -14 | 11 | 13 | 3 | -16 | . | . | . | . | .
C[n+]1c2n(c3ccccc31)N=C(c1ccc(-c3ccccc3)cc1)CS2 | -54 | -5 | 63* | 87* | 58 | 70* | 89* | 32* | 12 | 8 | 65*
Cc1nn(C)c(C(=O)NCc2ccc(Cl)cc2)c1Cl | 18 | 21 | 26 | 63* | 40 | 61* | 53* | 29* | 20 | 1 | 44*
c1ccc(-c2csc3nnc(SCc4ccc5c(c4)OCO5)n23)cc1 | 2 | 13 | 11 | 52 | 20 | 26 | 10 | 6 | 5 | . | .
COc1ccc(CCNc2c(C)c(C)nc3ncnn23)cc1 | 16 | 31 | 27 | 72* | 44 | 66* | 70* | 45* | 28* | -2 | 52*
Cc1nc2ccccc2cc1OCc1ccc(Cl)cc1 | -1 | -15 | -4 | 53 | 11 | 50* | 50* | 37* | 4 | -61 | 29
CCOC(=O)[C@]12CCCCC/C=C\1N(Cc1ccc(OC)cc1)C(=O)[C@H]2CC(=O)NCc1cccc(C(F)(F)F)c1 | 10 | . | . | . | . | 10 | . | . | . | . | .
COc1cc(C=NN=c2sc3ccccc3n2C)ccc1OCCO | -58 | . | . | . | . | -37 | . | . | . | . | .
